Among all 48,000 compounds or so, about 13,000 (27%) showed an effect of 50% or more. The list shows a part of the results.

This test has as its system Wolbachia pipientis. The experiment in a line: Anti-Wolbachia Cell-Based Screen. Format: functional. On the set-up: scale not given: in the data most compounds retested in dose-response had high values. Particulars: 5 µM.
Consider `CC(C)Cn1ncc2cc(C(=O)N(C)CCc3ccccc3)cnc21`, for which the “Percent Effect” value was 7.152%.
In the case of `Cc1cnccc1N1CCN(C(=O)CCCN2CCCCC2)CC1`, the “Percent Effect” value worked out at -8.637%.
Consider `Cc1cnc(CNc2ccccc2CN(C)C(=O)c2cccs2)o1`, for which the “Percent Effect” value is on record as 6.302%.
In the case of `CCOc1ccc(C(F)(F)F)cc1NCc1cc(C)on1`, the “Percent Effect” value is -4.345%.
In the case of `CC(OCC1CC1)C(=O)NCc1cccc(CN2CCCC2=O)c1` (stereo not drawn), the “Percent Effect” value was determined as 3.012%.
Take `CCN(C)c1ccc(CNC(=O)c2cc(C(N)=O)cs2)cc1F`: the “Percent Effect” value was -17.75%.
For the molecule `COc1nc2c(cc1C(=O)N(C)Cc1[nH]nc3c1CCC3)CCC2`, the “Percent Effect” value is reported as 7.806%.
Turning to `Cn1cc(CN2CCC3(CCCN(Cc4ccccn4)C3)CC2)cn1`, the “Percent Effect” value is recorded as -1.039%.
`Cc1n[nH]c(C)c1C1CCCN1C(=O)NCC(=O)NC(C)(C)C` (stereo not drawn): the “Percent Effect” value came out at -8.161%.
On to `CS(=O)(=O)Cc1ccc(C(=O)NCC2Cc3ccccc3O2)cc1` (stereo not drawn), for which the “Percent Effect” value was determined as -4.65%.
With `CC(C)c1nc(CCN(C)c2nccc(N3CCCC(O)C3)n2)no1` (stereo not drawn), the “Percent Effect” value turned out to be 96.48%.
With `CC(NC(=O)N(C)Cc1ccc2c(c1)OCCO2)c1nncn1C` (stereo not drawn), the “Percent Effect” value is given as -31.29%.
Turning to `CCc1noc(CS(=O)(=O)CC(=O)N2c3ccccc3CC2C)n1` (stereo not drawn), the “Percent Effect” value is on record as 1.089%.
Turning to `c1ccc2c(Cc3nnc([C@H]4CCNC4)o3)c[nH]c2c1`, the “Percent Effect” value was -7.413%.
Turning to `CC(Oc1ccccc1C(F)(F)F)C(=O)NCC(=O)N1CCCC1` (stereo not drawn), the “Percent Effect” value is reported as -9.214%.
As to `CN1CCN(CC2CC2)C(=O)C12CCN(c1nccs1)CC2`, the “Percent Effect” value was -15.71%.
For `c1cncc(NCCNC2CSCCSC2)c1` the value was 16.15%; for `Fc1ccc(-c2nnc(CN3CCCC3Cn3cncn3)o2)cc1` (stereo not drawn), -1.304%.
With `CC(=O)N1CCC2(CCN(CC3CCCCC3)C2)CC1`, the “Percent Effect” value was -14.93%.
As for `CCC(C)N1CCc2c(C(=O)N3CCOCC3)n[nH]c2C1` (stereo not drawn), the figure is -26.93%; as for `CS(=O)(=O)NC1CCCN(C(=O)NCc2ccoc2)C1` (stereo not drawn), 92.13%; as for `CNC(=O)C(C)NC(=O)c1ccc(Oc2cccnc2)cc1` (stereo not drawn), -6.707%.
Regarding `O=C1CC2(CCN(C(=O)c3ccncc3)CC2)Oc2c(Cl)cc(Cl)cc21`, the “Percent Effect” value came to 113.6%.
Turning to `Cn1ccc(C(=O)NC2CCC23CCN(Cc2cccnc2)CC3)c1.O=C(O)C(F)(F)F.O=C(O)C(F)(F)F` (stereo not drawn), the “Percent Effect” value is 0.1855%.
In the case of `Clc1cc(CN2CCCC(Cn3cncn3)C2)c2ncccc2c1` (stereo not drawn), the “Percent Effect” value is -5.34%.
As for `C/C=C(/C)C(=O)NS(=O)(=O)c1ccc(Cl)cn1`, the “Percent Effect” value is 2.315%.
With `CC(C)OC(=O)N1CCCC(c2nccn2Cc2ccncc2)C1` (stereo not drawn), the “Percent Effect” value is reported as -3.54%.
On to `COC(=O)N1CCCCC1C(=O)N(C)Cc1cc(-c2cccnc2)no1` (stereo not drawn), for which the “Percent Effect” value is -13.17%.
As to `CNc1ncc(-c2ccnn2C2CCN(C(C)=O)CC2)cn1`, the “Percent Effect” value came out at 109.9%.
For `O=C(CC1CCCC1)N1C[C@H](Oc2cccnc2)[C@H]2OCCC[C@H]21.O=C(O)C(F)(F)F`, the “Percent Effect” value was 105.6%.
For `O=C(NCC1CC1)[C@H]1CC[C@@H]2[C@@H](CCN2Cc2nccs2)O1` the value was 114.7%; for `CN(C)c1nc2c(c(N3CCC4(CC3)CNC(=O)C4)n1)CCCC2`, 100.7%.
Turning to `COc1ccc(-n2c(COC(C)C)n[nH]c2=O)cc1`, the “Percent Effect” value is 8.862%.
For `CCc1nnc(CSc2ccccn2)o1`, the “Percent Effect” value is recorded as -8.933%.
For the molecule `COC(=O)c1cccc(S(=O)(=O)NC(=O)c2ccccc2F)c1`, the “Percent Effect” value is 8.807%.
On to `CC(C)n1cnc(-c2nc(C(=O)N3CCN(C)CC3)c3ccccn23)c1`, for which the “Percent Effect” value is recorded as 2.747%.
Take `CN(C)C[C@H]1OC[C@@H]2CCN(C(=O)c3ccc[nH]3)C[C@@H]21.O=C(O)C(F)(F)F`: the “Percent Effect” value is listed as -11.36%.
Take `CCc1cc(CNC(=O)C2CCC(=O)N(Cc3ccccc3F)C2)on1` (stereo not drawn): the “Percent Effect” value is reported as -10.8%.
In the case of `O=C(c1cccs1)N1CCc2ncnc(C3CCOC3)c2CC1` (stereo not drawn), the “Percent Effect” value was found to be -39.43%.
For `CN(Cc1ccco1)Cc1ccccc1CNC(=O)c1csnn1` the value was -8.686%; for `Cc1[nH]c2ccccc2c1-c1ccnc(NCCN2CCCCC2)n1`, 107.1%.
Take `CO[C@H]1CCN(S(=O)(=O)c2cn(C)cn2)[C@H]1Cc1cnn(C)c1.O=C(O)C(F)(F)F`: the “Percent Effect” value is given as -3.902%.
Turning to `COCCN1Cc2nccn2CC(COCc2csc(C)n2)C1.O=C(O)C(F)(F)F.O=C(O)C(F)(F)F` (stereo not drawn), the “Percent Effect” value was determined as 102.1%.
As for `O[C@@H]1C[C@H]2CN(CC3CCCCC3)[C@H](Cc3ccccc3)CN2C1`, the figure is 87.27%; as for `CC(NC(=O)CNC(=O)OC(C)(C)C)c1ccc(Cl)s1` (stereo not drawn), -4.782%; as for `Cc1cc(NC(=O)CCN2CCCC2Cn2cccn2)no1` (stereo not drawn), 85.34%.
With `COCCC(=O)N1CCC2(CCN(Cc3cccc(F)c3)CC2)CC1.O=C(O)C(F)(F)F`, the “Percent Effect” value is -14.44%.
Consider `Cc1nn(CCO)cc1CN1CCC(C(C)N2CCCC2)CC1` (stereo not drawn), for which the “Percent Effect” value is 9.031%.
Consider `CCCc1noc(CCC(=O)NC(C)c2nnc3n2CCCCC3)n1` (stereo not drawn), for which the “Percent Effect” value is listed as -7.808%.
As for `Cc1ccc2c(n1)N(CCN(C)C)CCN(C(=O)c1ccco1)C2`, the figure is 15.51%.
With `CCN(CC)CCn1ccnc1-c1[nH]cnc1C`, the “Percent Effect” value is 9.707%.
For the molecule `CC(=O)N1CCCCC1c1nc2c(c(NC3CCCC3)n1)CN(C)CC2` (stereo not drawn), the “Percent Effect” value was determined as 71.52%.
As for `CC(=O)N1C[C@@H](c2ccsc2)[C@@H]2CN(Cc3cccc(Cl)c3)CC[C@@H]21`, the figure is 2.234%; as for `O=C(c1ccc2nccn2c1)N1CCC(CCn2cccn2)CC1`, -0.54%.
As for `CNC(=O)COc1c(C(C)=O)ccc(Cl)c1Cl`, the figure is -15.04%; as for `OC1CCCOC12CCN(CCCOc1ccccc1F)CC2` (stereo not drawn), 114.2%; as for `O=C(C1CCCC1)N1CC2(CCN(C3COC3)C2)Cc2ccccc21` (stereo not drawn), 95.07%.
As for `COC(=O)CCC(=O)N(C/C=C/c1ccccc1)CCO`, the figure is -11.86%; as for `N#Cc1ccnc(N2CCN(CC(O)c3cc(F)ccc3F)CC2)c1` (stereo not drawn), -0.2819%; as for `c1ccc(CNC2CCc3ncnn3C2)nc1` (stereo not drawn), -4.327%.
Consider `c1ccc(CN2CCC(Cc3noc(C4CC4)n3)CC2)cc1`, for which the “Percent Effect” value is 27.3%.
For `CN(C)C(=O)Cc1nc(CN2CCCCC2Cn2cncn2)cs1` (stereo not drawn), the “Percent Effect” value is given as -10.91%.
With `Cn1ccc(CN2CCC(CO)CC2)cc1=O`, the “Percent Effect” value is -2.803%.
Take `C[C@@H](NC(=O)c1cccn1C)c1c(-c2ccc(Cl)cc2)noc1C(=O)O`: the “Percent Effect” value is 1.666%.
For the molecule `CCOC(=O)C1CCN(C(=O)c2cnn(-c3ccccc3F)c2N)CC1`, the “Percent Effect” value stood at 125.9%.
On to `Cn1nc(CNC(=O)c2ccc3c(c2)OCO3)c2c1CCOC2`, for which the “Percent Effect” value is 123.8%.
Take `O=C(NCCn1ccnc1)c1cncc(Br)c1`: the “Percent Effect” value was determined as 15.29%.
Turning to `CC(C)Nc1n[nH]c2nc(C3CCN(C(=O)c4ccccn4)C3)ccc12` (stereo not drawn), the “Percent Effect” value is 75.7%.
Consider `CC(C)NC(=O)N1CCCn2cnc(CO)c2C1.O=C(O)C(F)(F)F`, for which the “Percent Effect” value was found to be 89.15%.
As to `CC(C)c1nccn1C1CCCN(C(=O)c2ccn(C)c(=O)c2)C1` (stereo not drawn), the “Percent Effect” value came to -3.204%.
As for `CCCn1nc(C)c(CNC(=O)C2COc3ccc(OC)cc3C2)c1C` (stereo not drawn), the “Percent Effect” value was -13.51%.
On to `CC(=O)NCc1nc(CC(C)C)nn1-c1cccc(C)c1`, for which the “Percent Effect” value is -6.896%.
Take `COc1cc(F)c(C(=O)N2C[C@@H](CN(C)CCO)[C@@H](CO)C2)c(F)c1`: the “Percent Effect” value came out at -8.552%.
Turning to `CC1(C)CNC(=O)c2nc(-c3nnn[nH]3)[nH]c2C1`, the “Percent Effect” value is 23.12%.
As to `CCc1nnsc1C(=O)N1CCCN(Cc2cnn(CC)c2)CC1`, the “Percent Effect” value is -1.096%.
As for `CCOc1ccnc(NCCc2nc(C)cc(=O)[nH]2)n1`, the “Percent Effect” value is 25.33%.
As for `O=C(O)c1cc(S(=O)(=O)Nc2cccc(F)c2F)cc2c1OCCO2`, the figure is 134.3%; as for `Cc1nn(C)c(C)c1NC(=O)CN1CCOC(Cn2cccn2)C1` (stereo not drawn), -5.215%; as for `CCCN(CC)C(=O)c1ncn2c1CN(C)S(=O)(=O)c1ccccc1-2`, 93.03%.
As for `Cc1ccc(CN2CC[C@@H]3OCCN(Cc4ccncc4)[C@H]3CC2)s1.O=C(O)C(F)(F)F.O=C(O)C(F)(F)F.O=C(O)C(F)(F)F`, the figure is 91.24%; as for `Cc1noc(C)c1CCC(=O)NC(C)c1nnc2n1CCCCC2` (stereo not drawn), -4.207%.
Turning to `O=C(N[C@@H]1CN(Cc2cccc3[nH]ccc23)C[C@H]1O)c1cscn1`, the “Percent Effect” value came out at 113.8%.
For the molecule `COCCCNC(=O)c1cc(-c2cnc(N(C)C)nc2)cn1CC1CC1.O=C(O)C(F)(F)F`, the “Percent Effect” value was determined as 117.6%.
Regarding `CC(C)OCCCNC(=O)CSc1nnc(OC(C)C)s1`, the “Percent Effect” value is -7.044%.
Turning to `CC(C)C(C)N(C(=O)c1cc2c([nH]c1=O)CCCC2=O)C1CC1` (stereo not drawn), the “Percent Effect” value is on record as -5.669%.
On to `CN(C)c1nc(N)nc(CN2CCCC(c3ccccc3)CC2)n1` (stereo not drawn), for which the “Percent Effect” value is on record as -22.19%.
Regarding `CNC(=O)CCc1cc(C)nc(C2CCCN2)n1` (stereo not drawn), the “Percent Effect” value is on record as -4.947%.
With `O=C(c1ccncc1)N1Cc2ccccc2OC2(CCOCC2)C1`, the “Percent Effect” value stood at -8.514%.
For `O=C(C1CCC1)N1CCC(C2CCN(Cc3ccc(Cl)cc3)C2)CC1` (stereo not drawn) the value was 11.03%; for `CCn1ncnc1CN1CCC(CNC(=O)c2ccccc2C#N)C1` (stereo not drawn), 115.7%.
As for `Cn1cccc1C(=O)N1CCC(O)(CN2CCc3ccccc3C2)C1` (stereo not drawn), the figure is 119.3%; as for `Cc1cc(C)c2cc(CNC3CCCCC3)c3nn(C)c(=O)n3c2c1`, 108.3%; as for `Cc1ccc(-n2ncc(C(=O)NC3CC(C)(C)NC(C)(C)C3)c2N)cc1`, 174.2%.
For the molecule `COc1ccccc1CC(=O)N1CCC(NCc2cc[nH]c2)CC1`, the “Percent Effect” value is listed as 5.746%.
Turning to `CCn1ncc2c1C(COC)N(C(=O)c1ccsc1)CC2.O=C(O)C(F)(F)F` (stereo not drawn), the “Percent Effect” value came out at 90.11%.
As to `CNc1cc(-c2cc(OC)c(OC)c(OC)c2)ncn1`, the “Percent Effect” value is 63.03%.
Consider `O=C(CCn1cccc1)NCc1ccc(CN2CCCCCC2)o1`, for which the “Percent Effect” value is on record as 106.7%.
`Cc1cc(C)n(CNc2nonc2C(N)=O)n1`: the “Percent Effect” value was 109.2%.
In the case of `Cc1cccc(Nc2cc(C)nc(C3CCCCN3CC(N)=O)n2)n1` (stereo not drawn), the “Percent Effect” value turned out to be 123.2%.
For the molecule `CCOCCCNC(=O)c1cc(C)nc(N2CCCC2)n1`, the “Percent Effect” value turned out to be 24.14%.
As for `CCCNC(=O)NCc1nc(C)c(C)o1`, the figure is -5.382%.
In the case of `CCn1nc(C)cc1C(=O)Nc1cc(F)ccc1OCC1CCCO1` (stereo not drawn), the “Percent Effect” value turned out to be -4.642%.
In the case of `Cc1cnn(CC(C)NCc2ccc(-n3cccn3)cc2)c1` (stereo not drawn), the “Percent Effect” value was 9.413%.

(Values after ChEMBL document CHEMBL3988442, “University of Dundee, Small-Polar-MMV Screening Library” (2021).)
